Results on 8 molecules are retold here after PubChem BioAssay (NCI).

Some test systems named below: SK-MEL-2 melanoma; EKVX NSCLC; SN12C renal; UO-31 renal; TK-10 renal; ACHN renal; CAKI-1 renal; A498 renal; CCRF-CEM leukemia; MOLT-4 leukemia; SR leukemia; RPMI-8226 leukemia; OVCAR-8 ovarian; OVCAR-5 ovarian; OVCAR-4 ovarian; SK-OV-3 ovarian; IGROV1 ovarian; OVCAR-3 ovarian; HS 578T breast; NCI/ADR-RES ovarian.
Experiment in all cases: NCI-60 one-dose screen, 48 h (100 = growth as untreated, 0 = no growth, -100 = all killed)
What all share (settings): 10 µM unless noted

This is part of a sample that, as a whole, favours compounds with a hit. Of some 83,000 tested, about 20% had one in any assay.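 Growth was measured after 48 h exposure to one concentration of compound in 96-well plates. Values under 10 count as active.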 A number with no mark means an inactive call. Activity calls are given as the source filed them.

`O=C(NN1C(=O)/C(=C/C=C/c2ccc([N+](=O)[O-])o2)SC1=S)c1ccc(O)cc1`: the growth with SK-MEL-2 melanoma is -89.4% (active); with EKVX NSCLC, -98.1% (active); with SN12C renal, -97.5% (active); in the assay with UO-31 renal it was -92.7% (active); in the assay on TK-10 renal, -99.3% (active); with ACHN renal, -100% (active). The growth was -100% (active) with CAKI-1 renal; 14.6% in the assay with A498 renal; -24% (active) with CCRF-CEM leukemia; -40.7% (active) in the assay with MOLT-4 leukemia; -7.52% (active) with SR leukemia; -26.1% (active) with RPMI-8226 leukemia. For the same molecule, the growth was -70.9% (active) in the assay on OVCAR-8 ovarian; -98.7% (active) in the assay on OVCAR-5 ovarian; -99.8% (active) in the assay on OVCAR-4 ovarian; -98.9% (active) with SK-OV-3 ovarian; -95.6% (active) in the assay with IGROV1 ovarian; -88.6% (active) with OVCAR-3 ovarian. Further, the growth in the assay with HS 578T breast was -1.61% (active); with NCI/ADR-RES ovarian it was -22.3% (active).
On to `CC(C)(C)C(=O)C1CC(C#N)=C2C=Cc3c(ccc4ccccc34)N21` (centres undefined), for which the growth with SK-MEL-2 melanoma is 92.4%; with EKVX NSCLC, 79.7%; with SN12C renal, 92.4%; with UO-31 renal, 90.5%; in the assay with TK-10 renal it was 92.6%; with ACHN renal, 85.2%. Besides, the growth in the assay on CAKI-1 renal is 86.7%; with A498 renal it was 144%; in the assay on CCRF-CEM leukemia, 91.4%; in the assay on MOLT-4 leukemia, 81.6%; in the assay with SR leukemia, 94.3%; in the assay with RPMI-8226 leukemia, 75%. Further, the growth was 71.2% with OVCAR-8 ovarian; 121% in the assay with OVCAR-5 ovarian; 79.3% in the assay with OVCAR-4 ovarian; 75% in the assay with SK-OV-3 ovarian; 92.9% in the assay on IGROV1 ovarian; 96.3% with OVCAR-3 ovarian. For the same molecule, the growth is 30.6% in the assay on HS 578T breast and 81.9% with NCI/ADR-RES ovarian.
For `O=C(CSc1nc2ccccc2c(=O)[nH]1)NNC(=O)c1ccccc1Cl`, the growth was 105% with SK-MEL-2 melanoma; 109% with EKVX NSCLC; 112% in the assay on SN12C renal; 91.2% with UO-31 renal; 105% with TK-10 renal; 112% in the assay on ACHN renal. In addition, the growth in the assay with CAKI-1 renal was 90.4%; in the assay on A498 renal, 100%; in the assay with CCRF-CEM leukemia, 120%; in the assay with MOLT-4 leukemia, 111%; with SR leukemia, 113%; in the assay with RPMI-8226 leukemia, 108%. Moreover, the growth is 100% in the assay with OVCAR-8 ovarian; 129% in the assay with OVCAR-5 ovarian; 99.6% with OVCAR-4 ovarian; 103% in the assay with SK-OV-3 ovarian; 128% with IGROV1 ovarian; 118% in the assay with OVCAR-3 ovarian. The growth with HS 578T breast is 97.1%; with NCI/ADR-RES ovarian, 123%.
Turning to `CC(=O)c1ccc2c(N)c(C(=O)Nc3ccc(C(F)(F)F)cc3)sc2n1`, the growth is 67.7% with SK-MEL-2 melanoma; 40.7% with EKVX NSCLC; 73% with SN12C renal; 73.8% with UO-31 renal; 67% with TK-10 renal; 66.2% in the assay with ACHN renal. The growth in the assay with CAKI-1 renal is 56.9%; in the assay with A498 renal, 126%; in the assay on CCRF-CEM leukemia, 60.9%; with MOLT-4 leukemia, 32.7%; in the assay with SR leukemia, 39.3%; with RPMI-8226 leukemia it was 37.3%. Further, the growth in the assay on OVCAR-8 ovarian is 61.1%; in the assay on OVCAR-5 ovarian, 92.8%; in the assay on OVCAR-4 ovarian, 35.6%; in the assay on SK-OV-3 ovarian it was 89.1%; with IGROV1 ovarian, 93.5%; in the assay with OVCAR-3 ovarian it was 94.4%. Besides, the results for the growth with HS 578T breast and with NCI/ADR-RES ovarian were 84.2% and 34.8%, respectively.
With `COc1ccc(N=Nc2c(N)nn3c(-c4ccc(OC)c(OC)c4)ccnc23)cc1`, the growth in the assay with SK-MEL-2 melanoma is 103%; in the assay with EKVX NSCLC, 103%; with SN12C renal, 88.5%; in the assay with UO-31 renal it was 108%; with TK-10 renal, 88.6%; with ACHN renal it was 77.4%. The growth in the assay on CAKI-1 renal was -60.2% (active); with A498 renal it was 95.7%; in the assay with CCRF-CEM leukemia it was 86.9%; in the assay on MOLT-4 leukemia, 100%; in the assay on SR leukemia, 77.7%; with RPMI-8226 leukemia, 65.6%. Moreover, the growth with OVCAR-8 ovarian was 78.8%; with OVCAR-5 ovarian, 87.1%; in the assay with OVCAR-4 ovarian it was 95.5%; with SK-OV-3 ovarian, 56.4%; with IGROV1 ovarian, 95.4%; in the assay on OVCAR-3 ovarian, 109%. The growth was 98.4% in the assay with HS 578T breast and 79.2% with NCI/ADR-RES ovarian.
`Cn1ncc2c(N)nc(Oc3ccccc3-c3ccccc3)nc21`: the growth with SK-MEL-2 melanoma is -4.9% (active); in the assay on EKVX NSCLC it was 41.6%; with SN12C renal it was 43.3%; with UO-31 renal it was 48.1%; in the assay on TK-10 renal it was 65.1%; in the assay on ACHN renal it was 51.6%. In addition, the growth with CAKI-1 renal was 29%; with A498 renal, 105%; with CCRF-CEM leukemia it was 25.5%; in the assay with MOLT-4 leukemia it was 8.1% (active); in the assay with SR leukemia, -4.14% (active); in the assay on RPMI-8226 leukemia it was 19.4%. For the same molecule, the growth in the assay with OVCAR-8 ovarian was 36.2%; in the assay on OVCAR-5 ovarian it was 66.8%; with OVCAR-4 ovarian, 58.3%; in the assay with SK-OV-3 ovarian it was 110%; in the assay with IGROV1 ovarian it was 38.6%; in the assay on OVCAR-3 ovarian, 27.9%. Further, the growth was 40.9% in the assay with HS 578T breast and -9.01% (active) with NCI/ADR-RES ovarian.
As for `CC1=C(C)C(=O)C(NCCN2CCOCC2)=C(Br)C1=O`, the growth with SK-MEL-2 melanoma is 68.9%; in the assay on EKVX NSCLC it was 46.4%; with SN12C renal it was 52%; with UO-31 renal, 44.7%; with TK-10 renal it was 150%; in the assay on ACHN renal it was 62.3%. Moreover, the growth is 45.3% with CAKI-1 renal; 124% in the assay on A498 renal; -21% (active) in the assay with CCRF-CEM leukemia; 0.284% (active) with MOLT-4 leukemia; 55.9% in the assay on SR leukemia; 58.6% with RPMI-8226 leukemia. Further, the growth in the assay with OVCAR-8 ovarian was 16.3%; in the assay with OVCAR-5 ovarian, 4% (active); with OVCAR-4 ovarian, -67.4% (active); with SK-OV-3 ovarian, 87.5%; in the assay on IGROV1 ovarian, 31.4%; with OVCAR-3 ovarian it was -26.9% (active). Moreover, the growth in the assay with HS 578T breast is 60.4%; in the assay on NCI/ADR-RES ovarian it was 86.4%.
Take `NS(=O)(=O)c1ccc(Nc2nc(SCC(=O)c3ccc(F)cc3)nc3ccccc23)cc1`: the growth was 48.3% in the assay on SK-MEL-2 melanoma; 39.1% in the assay on EKVX NSCLC; 53.8% in the assay on SN12C renal; 29.1% in the assay with UO-31 renal; 80.9% in the assay on TK-10 renal; 49.7% in the assay on ACHN renal. Also, the growth is 47.3% with CAKI-1 renal; 94.6% in the assay on A498 renal; 26.9% in the assay on CCRF-CEM leukemia; 16.8% in the assay with MOLT-4 leukemia; 19.6% in the assay with SR leukemia; 30.6% with RPMI-8226 leukemia. The growth with OVCAR-8 ovarian is 52.9%; in the assay with OVCAR-5 ovarian, 78.1%; in the assay with OVCAR-4 ovarian it was 37.3%; in the assay with SK-OV-3 ovarian, 67.3%; in the assay with OVCAR-3 ovarian, 47.1%; in the assay on HS 578T breast, 53.1%. For the same molecule, the growth in the assay on NCI/ADR-RES ovarian is 28.7%.
